Test results from PubChem BioAssay (NCI).
Values joined by “and” are separate entries in the source; they are usually repeats but may differ in a detail not shown here. Equal values may be shown once. The panel holds about 83,000 compounds, 20% with a hit somewhere; the sample as a whole holds those more often.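 In brief: 96-well plates, 48 h treatment, single concentration, percent growth endpoint.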 Active and inactive are the calls of the source. The calls were made as follows: active = growth percent below 10; inactive = the rest.

Experiments:
Experiment in all cases: NCI-60 one-dose screen, 48 h (100 = growth as untreated, 0 = no growth, -100 = all killed)
Conditions in all cases: 10 µM unless noted
DU-145 prostate = test system: DU-145 prostate
K-562 leukemia = test system: K-562 leukemia
MALME-3M melanoma = test system: MALME-3M melanoma
MDA-MB-231 breast = test system: MDA-MB-231 breast
RXF 393 renal = test system: RXF 393 renal
SF-268 CNS = test system: SF-268 CNS
SF-295 CNS = test system: SF-295 CNS
SF-539 CNS = test system: SF-539 CNS
UACC-257 melanoma = test system: UACC-257 melanoma
M14 melanoma = test system: M14 melanoma

Row | Structure (SMILES) | growth (DU-145 prostate) | growth (K-562 leukemia) | growth (MALME-3M melanoma) | growth (MDA-MB-231 breast) | growth (RXF 393 renal) | growth (SF-268 CNS) | growth (SF-295 CNS) | growth (SF-539 CNS) | growth (UACC-257 melanoma) | growth (M14 melanoma)
1 | Cc1nnc(NC/C=C/c2ccccc2)s1 | 104% (inactive) and 106% (inactive) | 87.9% (inactive) and 94.2% (inactive) | 99.6% (inactive) | 105% (inactive) and 120% (inactive) | 102% (inactive) | 102% (inactive) and 97.3% (inactive) | 99.7% (inactive) | 109% (inactive) and 101% (inactive) | 96.9% (inactive) | 101% (inactive) and 104% (inactive)
2 | COc1ccc(-c2cn[nH]c2-c2cc(OC)c(OC)c(OC)c2)cc1N | 13.8% (inactive) and 3.66% (active) | 11% (inactive) and 11.5% (inactive) | 78.7% (inactive) and 44.3% (inactive) | 22.9% (inactive) and 14.6% (inactive) | 19.3% (inactive) | 26.5% (inactive) and 48.8% (inactive) | 3.28% (active) and 17.5% (inactive) | 1.73% (active) and -4.41% (active) | 66.7% (inactive) | 10.5% (inactive) and 15% (inactive)
3 | CN(C)c1ccc2nc3ccc(N)cc3[n+](-c3ccccc3)c2c1 | 46.7% (inactive) and 2.32% (active) | 9.29% (active) and 18.5% (inactive) | 4.82% (active) and -9.23% (active) | 51.6% (inactive) and 15.7% (inactive) | 65.6% (inactive) and 73.1% (inactive) | 30.3% (inactive) and 7.92% (active) | 29% (inactive) and -39.8% (active) | 19.8% (inactive) and -29.8% (active) | -12.2% (active) and -21% (active) | 40.8% (inactive) and 15% (inactive)
4 | CC[N+](CC)(CC(=O)Nc1c(C)cccc1C)Cc1ccccc1 | 101% (inactive) | 94.7% (inactive) | 96.3% (inactive) and 89.9% (inactive) | 75.7% (inactive) and 97.2% (inactive) | 92.8% (inactive) and 106% (inactive) | 91.9% (inactive) and 104% (inactive) | 104% (inactive) and 101% (inactive) | 111% (inactive) and 102% (inactive) | 92.2% (inactive) | 95.3% (inactive) and 100% (inactive)
5 | Cc1ncsc1CCO | 112% (inactive) and 105% (inactive) | 103% (inactive) and 108% (inactive) | 118% (inactive) and 86.2% (inactive) | 103% (inactive) and 105% (inactive) | 99% (inactive) and 133% (inactive) | 101% (inactive) and 94.3% (inactive) | 101% (inactive) and 100% (inactive) | 111% (inactive) and 99.6% (inactive) | 106% (inactive) and 92.9% (inactive) | 107% (inactive) and 95.3% (inactive)
6 | O=C(Nc1ccc(Br)cc1)c1cc(Br)ccc1O | 19.9% (inactive) and 8.81% (active) | 9.25% (active) and -22.8% (active) | -31.4% (active) and -27.8% (active) | -36.1% (active) and -21.9% (active) | 2.31% (active) and 38.3% (inactive) | 9.39% (active) and 9.12% (active) | -22.6% (active) and -16.5% (active) | 18.3% (inactive) and -1.29% (active) | 14% (inactive) and 8.51% (active) | 8.56% (active) and 8.13% (active)
7 | O=[N+]([O-])c1ccc(-n2[nH]nnc2=S)cc1 | 112% (inactive) | 102% (inactive) | 89.2% (inactive) | 93.6% (inactive) | 166% (inactive) | 98.3% (inactive) | 95.2% (inactive) | 104% (inactive) | 113% (inactive) | 109% (inactive)
8 | COc1ccc(CCN(C)CCCC(C#N)(c2ccc(OC)c(OC)c2)C(C)C)cc1OC (stereo not given) | 103% (inactive) and 96.6% (inactive) | 72.5% (inactive) and 95.2% (inactive) | 93.8% (inactive) and 102% (inactive) and 89.6% (inactive) | 85.2% (inactive) and 95.4% (inactive) and 99.3% (inactive) | 103% (inactive) and 96.2% (inactive) and 96.3% (inactive) | 97.4% (inactive) and 103% (inactive) and 96.2% (inactive) | 74.7% (inactive) and 67.2% (inactive) and 100% (inactive) | 107% (inactive) and 87.8% (inactive) and 110% (inactive) | 91.8% (inactive) and 96.1% (inactive) and 89.5% (inactive) | 102% (inactive) and 86.1% (inactive) and 94.2% (inactive)
9 | Cc1cc(C)c(N)c(Br)c1 | 122% (inactive) and 109% (inactive) | 107% (inactive) and 96.5% (inactive) | 105% (inactive) and 95.4% (inactive) | 112% (inactive) and 98.8% (inactive) | 116% (inactive) and 103% (inactive) | 105% (inactive) and 103% (inactive) | 127% (inactive) and 110% (inactive) | 108% (inactive) and 92.9% (inactive) | 106% (inactive) and 105% (inactive) | 103% (inactive)
10 | Cc1n[nH]c(=O)n(/N=C\c2c[nH]c3ccccc23)c1=O | 118% (inactive) | 93.7% (inactive) | 97% (inactive) | 123% (inactive) | 96.3% (inactive) | 99.6% (inactive) | 102% (inactive) | 104% (inactive) | 104% (inactive) | 121% (inactive)
11 | Cc1cc(N=Nc2ccc(C)c(N=Nc3cc(C)c(N)cc3N)c2)c(N)cc1N | 107% (inactive) and 90.9% (inactive) | 75.9% (inactive) and 34.5% (inactive) | 89.3% (inactive) and 98.5% (inactive) | 68.6% (inactive) and 73.3% (inactive) | 91.1% (inactive) and 89.1% (inactive) | 98.9% (inactive) and 80.7% (inactive) | 98.6% (inactive) and 66% (inactive) | 87.9% (inactive) and 99.8% (inactive) | 91.4% (inactive) and 89.9% (inactive) | 90.8% (inactive) and 65.4% (inactive)
12 | CC(C)(O)Cn1cc(-c2ccc3nc(OC4CC4)ccc3c2)c2c(N)ncnc21 | 102% (inactive) and 75.6% (inactive) | 88% (inactive) and 35.8% (inactive) | 70.2% (inactive) and 44.2% (inactive) | 69.2% (inactive) and 46.4% (inactive) | 73.3% (inactive) and 50.5% (inactive) | 91.2% (inactive) and 57.1% (inactive) | 79.2% (inactive) and 56.7% (inactive) | 81.6% (inactive) and 58.6% (inactive) | 70.8% (inactive) | 80.6% (inactive) and 62.3% (inactive)
13 | CC(=O)Nc1cccc2c1CCCC2 | 107% (inactive) and 101% (inactive) | 109% (inactive) and 110% (inactive) | 103% (inactive) and 95.5% (inactive) | 115% (inactive) and 110% (inactive) | 101% (inactive) | 95.6% (inactive) and 103% (inactive) | 94.9% (inactive) and 100% (inactive) | 107% (inactive) and 97.8% (inactive) | 67.1% (inactive) and 102% (inactive) | 94.5% (inactive) and 101% (inactive)
14 | COc1ccc(NC(=S)Nc2ccccn2)cc1 | 93% (inactive) | 87.1% (inactive) | 80.6% (inactive) | 99% (inactive) | 121% (inactive) | 90.7% (inactive) | 94.6% (inactive) | 109% (inactive) | 104% (inactive) | 106% (inactive)
15 | OCCN1CCN(CCCN2c3ccccc3Sc3ccc(Cl)cc32)CC1 | 97.3% (inactive) and 95.7% (inactive) | 13% (inactive) and 22.7% (inactive) | 16.5% (inactive) and 67.3% (inactive) | 12.2% (inactive) and 81.6% (inactive) | 56.1% (inactive) and 55.3% (inactive) | 80.8% (inactive) and 71.9% (inactive) | 52.4% (inactive) and 67.9% (inactive) | 80.2% (inactive) and 83.4% (inactive) | -43% (active) and -5.63% (active) | -76.7% (active) and 50.1% (inactive)
